The record followed here is PubChem BioAssay (NCATS).

Molecules are shown by their SMILES. Inconclusive results are not listed. Unmarked numbers belong to inactive results. Calls of active or inactive are those of the source. Calls follow the shape of the dose curve; as a rule, active = well fitted curve in the direction sought with a large enough effect; inconclusive = small, poorly fitted or top-dose-only effect, or another doubt; inactive = no such curve, though single readings can be large; an effect the other way counts as inactive or inconclusive.

The first assay is described as follows: qHTS of pediatric cancer cell lines to identify multiple opportunities for drug repurposing: Primary screen for BT-12 cells (AID 1347101).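 Also: plate controls were DMSO for no effect and bortezomib positive control for full effect; nearly all actives have a fitted effect of over 25% in size.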 Conditions: BT-12 viability, CellTiter-Glo luminescence, 48 h; series mostly up to 57.3 µM; activity change, negative = cytotoxic: at the top concentration. The procedure, abridged: (§1)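 Cells (500-1,000/well) rested 5 h, then received compounds for 48 h; metabolically active cells were measured by CellTiter-Glo luminescence. Final concentrations spanned up to 46 µM (MIPE, 11-point) or 0.59 nM-46 µM (NPC, 8-point) in primary screens, 11-point in follow-ups.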
For orientation: qHTS replaces the single test concentration by a dilution series.
`COc1cc(Cc2cnc(N)nc2N)cc(OC)c1OC`: the “activity change, negative = cytotoxic” value is -14.3%. Still for that read-out and setting: then `CN(C)C/C=C(/c1ccc(Br)cc1)c1cccnc1`, with 12.7%; and `O=C1CC2(CCCC2)CC(=O)N1CCCCN1CCN(c2ncccn2)CC1`, with -7.65%. On the same count and under the same terms, then `Cc1nnc(SCC2=C(C(=O)O)N3C(=O)[C@@H](NC(=O)Cn4cnnn4)[C@H]3SC2)s1`, with 6.91%.

As for `CN/C(=C\[N+](=O)[O-])NCCSCc1ccc(CN(C)C)o1`, the “activity change, negative = cytotoxic” value is -12.6%. Still for that read-out and setting: then `CC1=NS(=O)(=O)c2cc(Cl)ccc2N1`, with 15%; and `O=C(O)CCCCCCCC(=O)O`, with 9.04%; and `CCN(CC)CC(=O)Nc1c(C)cccc1C`, with 6.83%.

Take `Cc1scc2c1N(C(=O)CN1CCN(C)CC1)c1ccccc1NC2=O`: the “activity change, negative = cytotoxic” value is -2.34%. The same measure, in the same setting: as for `CCCOc1ccccc1-c1nc2n[nH]nc2c(=O)[nH]1`, the figure is -19.4%.

Regarding `CN(C)CCOC(=O)COc1ccc(Cl)cc1`, the “activity change, negative = cytotoxic” value is 16.6%.

The next assay can be described thus: qHTS of pediatric cancer cell lines to identify multiple opportunities for drug repurposing: Primary screen for Rh18 cells (AID 1347102). Also: nearly all actives have a fitted effect of over 65% in size. Also: potency is read from the fitted curve at half-maximal effect. As to activity change, negative = cytotoxic: % is scaled to controls: 0 for no effect and ±100 for the full control effect. The settings on record: Rh18 rhabdomyosarcoma viability, CellTiter-Glo luminescence, 48 h; series mostly up to 46 µM; activity change, negative = cytotoxic: at the top concentration. The procedure, abridged:
as §1
As to `NC(Cc1ccc(Cl)cc1)C(=O)O` (stereo not given), the activity change, negative = cytotoxic was 15.1% [at 0.597 µM]. As for `CCCCCN(CCCCC)C(=O)C(CCC(=O)O)NC(=O)c1ccc(Cl)c(Cl)c1` (stereo not given), the “activity change, negative = cytotoxic” value is 3.96%. Same read-out and setting: as for `CCO/C([O-])=N/c1c[n+](N2CCOCC2)no1`, the figure is 3.65%. The same measure, in the same setting: as for `CCN(CC)CCOCCOC(=O)C1(c2ccccc2)CCCC1`, the figure is -2.09%. Regarding `CSc1ccc(C(=O)c2[nH]c(=O)[nH]c2C)cc1`, the “activity change, negative = cytotoxic” value was 2.05%. As to `CCn1cc(C(=O)O)c(=O)c2cc3c(cc21)OCO3`, the “activity change, negative = cytotoxic” value is 9.32% [at 16.1 µM].

Take `CC(=O)[C@@]1(O)CC[C@H]2[C@@H]3CCC4=CC(=O)CC[C@]4(C)[C@H]3CC[C@@]21C`: the “activity change, negative = cytotoxic” value was -2.43%. In the case of `CN(C)CCN(Cc1cccs1)c1ccccn1`, the “activity change, negative = cytotoxic” value is -0.792%.

Consider `CC(C)(C)NCC(O)c1cc(O)cc(O)c1` (stereo not given), for which the “activity change, negative = cytotoxic” value is 9.87%. On the same count and under the same terms, then `CN(C)C(=O)Oc1cccc([N+](C)(C)C)c1`, with 34.2%; and `COc1ccc(CN(CCN(C)C)c2ccccn2)cc1`, with 2.16%; and `O=c1[nH]c(=O)n([C@H]2C[C@H](O)[C@@H](CO)O2)cc1Br`, with 3.36%. Consider `C[C@]12C=CC(=O)C=C1CC[C@H]1[C@@H]3C[C@@H](O)[C@](O)(C(=O)CO)[C@@]3(C)C[C@H](O)[C@@]12F`, for which the “activity change, negative = cytotoxic” value was 12.8%. `CCCNC(C)C(=O)Nc1ccccc1C` (stereo not given): the “activity change, negative = cytotoxic” value was 32.7%. In the case of `CC(N=C(NC#N)Nc1ccncc1)C(C)(C)C` (stereo not given), the “activity change, negative = cytotoxic” value is -14.9%. Consider `CC(=O)[C@]1(O)Cc2c(O)c3c(c(O)c2[C@@H](O[C@H]2C[C@H](N)[C@H](O)[C@H](C)O2)C1)C(=O)c1ccccc1C3=O`, for which the Potency is 422 nM (active). As to `NC/C=C/C(=O)O`, the “activity change, negative = cytotoxic” value was 13.6%. On the same count and under the same terms, then `Nc1c2c(nc3ccccc13)CCCC2O` (stereo not given), with 18.6%.

`OCCN1CCN(CCCN2c3ccccc3C=Cc3ccccc32)CC1`: the “activity change, negative = cytotoxic” value is -24.1%. Consider `Cc1cccc(C)c1NC(=O)C(C)N` (stereo not given), for which the “activity change, negative = cytotoxic” value was -0.457%. For `CCNC(=O)N1CCN(CCCC(c2ccc(F)cc2)c2ccc(F)cc2)CC1`, the “activity change, negative = cytotoxic” value was 1.74%. Same read-out and setting: as for `C[C@]12CCC(=O)C=C1CC[C@@H]1[C@@H]2C(=O)C[C@@]2(C)[C@H]1CC[C@]2(O)C(=O)CO`, the figure is 9.65%; as for `COc1cc(Cc2cnc(N)nc2N)cc(OC)c1OC`, 3.22%; as for `CN(C)C/C=C(/c1ccc(Br)cc1)c1cccnc1`, 8.11%.

As for `O=C1CC2(CCCC2)CC(=O)N1CCCCN1CCN(c2ncccn2)CC1`, the “activity change, negative = cytotoxic” value was 1.65%.

As for `Cc1nnc(SCC2=C(C(=O)O)N3C(=O)[C@@H](NC(=O)Cn4cnnn4)[C@H]3SC2)s1`, the “activity change, negative = cytotoxic” value was 11.1%. With `CN/C(=C\[N+](=O)[O-])NCCSCc1ccc(CN(C)C)o1`, the “activity change, negative = cytotoxic” value was 7.36%. Same read-out and setting: then `CC1=NS(=O)(=O)c2cc(Cl)ccc2N1`, with 18%. For the compound `O=C(O)CCCCCCCC(=O)O`, the “activity change, negative = cytotoxic” value was -4.03%. Same read-out and setting: then `CCN(CC)CC(=O)Nc1c(C)cccc1C`, with 12.5%; and `Cc1scc2c1N(C(=O)CN1CCN(C)CC1)c1ccccc1NC2=O`, with 4.15%; and `CCCOc1ccccc1-c1nc2n[nH]nc2c(=O)[nH]1`, with 12.8%.

As to `CN(C)CCOC(=O)COc1ccc(Cl)cc1`, the “activity change, negative = cytotoxic” value is 14.5%.

The next assay can be described thus: qHTS of pediatric cancer cell lines to identify multiple opportunities for drug repurposing: Primary screen for OHS-50 cells (AID 1347103). Also: nearly all actives have a fitted effect of over 40% in size. Also: potency is read from the fitted curve at half-maximal effect.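 As to activity change, negative = cytotoxic: plate controls were DMSO neutral control for no effect and bortezomib positive control for full effect.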 Conditions: OHS-50 osteosarcoma viability, CellTiter-Glo luminescence, 48 h; series mostly up to 57.3 µM; activity change, negative = cytotoxic: at the top concentration. Summed up:
as §1
As for `NC(Cc1ccc(Cl)cc1)C(=O)O` (stereo not given), the activity change, negative = cytotoxic was 9.59% [at 0.73 µM]. For `CCCCCN(CCCCC)C(=O)C(CCC(=O)O)NC(=O)c1ccc(Cl)c(Cl)c1` (stereo not given), the “activity change, negative = cytotoxic” value is 5.68%. The same measure, in the same setting: as for `CCO/C([O-])=N/c1c[n+](N2CCOCC2)no1`, the figure is -9.86%; as for `CSc1ccc(C(=O)c2[nH]c(=O)[nH]c2C)cc1`, -5.23%; as for `CCn1cc(C(=O)O)c(=O)c2cc3c(cc21)OCO3`, -3.68% [at 19.7 µM]. In the case of `CC(C)(C)NCC(O)c1cc(O)cc(O)c1` (stereo not given), the “activity change, negative = cytotoxic” value is 5.29%. Same read-out and setting: then `CN(C)C(=O)Oc1cccc([N+](C)(C)C)c1`, with 16.5%; and `COc1ccc(CN(CCN(C)C)c2ccccn2)cc1`, with -18.4%.

For `CC(=O)[C@]1(O)Cc2c(O)c3c(c(O)c2[C@@H](O[C@H]2C[C@H](N)[C@H](O)[C@H](C)O2)C1)C(=O)c1ccccc1C3=O`, the Potency was 1100 nM (active). For `NC/C=C/C(=O)O`, the “activity change, negative = cytotoxic” value was 15.9%. As for `C[C@]12CCC(=O)C=C1CC[C@@H]1[C@@H]2C(=O)C[C@@]2(C)[C@H]1CC[C@]2(O)C(=O)CO`, the “activity change, negative = cytotoxic” value is -7.36%. As to `O=C1CC2(CCCC2)CC(=O)N1CCCCN1CCN(c2ncccn2)CC1`, the “activity change, negative = cytotoxic” value is -13.4%. Same read-out and setting: as for `CN/C(=C\[N+](=O)[O-])NCCSCc1ccc(CN(C)C)o1`, the figure is 8.54%; as for `CCN(CC)CC(=O)Nc1c(C)cccc1C`, -10.8%.

Turning to `NC1=NCC2c3ccccc3Cc3ccccc3N12` (stereo not given), the “activity change, negative = cytotoxic” value was 8.16%.

With `CN(C)CCOC(=O)COc1ccc(Cl)cc1`, the “activity change, negative = cytotoxic” value was 11.7%.
